Hits are enriched below; roughly 12% of the tested compounds scored in any of these assays.
Pf growth 96h – P. falciparum growth inhibition at 96 hour, primary screen for plastid delayed-death inhibitors; 6.9% of 320,000 active; Potency, µM (top dose mostly 28.7 µM), for the others: at the top dose activity change, negative = inhibition, usual class: inhibitors; P. falciparum luciferase reporter growth, 96 h; further: on the % scale 0 is the no-effect control and ±100 the full control effect
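Delayed-death screen, second-generation endpoint: infected erythrocytes, 2% hematocrit, 0.05% parasitemia final; 96 hours at 37 C, 5% CO2; luciferase detection reagent; luminescence decrease equals reduced growth.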
Sm TGR inh – S. mansoni TGR enzyme inhibition; Q962Y6; purified TGR, DTNB reduction, TNB absorbance 405 nm; Potency, µM (doses to about 114 µM), for inactives: at the top dose activity change, negative = inhibition, usual class: inhibitors; 3% of 360,000 active; further: on the % scale 0 is the no-effect control and ±100 the full control effect; nearly all actives have a fitted effect of over 60% in size
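First, TGR (20 nM dispensed) and NADPH were mixed with compound. Second, a 15 min room-temperature incubation followed. Third, further NADPH and then DTNB were added to start the reaction. Finally, TNB absorbance was monitored kinetically.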
AmpC inh detg – AmpC beta-lactamase inhibition with detergent present; P00811; AmpC hydrolysis of nitrocefin, absorbance 480 nm, 0.01% Triton; Potency, µM (top dose mostly 114 µM), inactives show at the top dose activity change, negative = inhibition, usual class: inhibitors; 0.041% of 370,000 active; AID 485294;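 further: 0% = no-compound wells and -100% = no-enzyme wells; nearly all actives have a fitted effect of over 25% in size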
Target sequence (P00811 whole entry, looked up): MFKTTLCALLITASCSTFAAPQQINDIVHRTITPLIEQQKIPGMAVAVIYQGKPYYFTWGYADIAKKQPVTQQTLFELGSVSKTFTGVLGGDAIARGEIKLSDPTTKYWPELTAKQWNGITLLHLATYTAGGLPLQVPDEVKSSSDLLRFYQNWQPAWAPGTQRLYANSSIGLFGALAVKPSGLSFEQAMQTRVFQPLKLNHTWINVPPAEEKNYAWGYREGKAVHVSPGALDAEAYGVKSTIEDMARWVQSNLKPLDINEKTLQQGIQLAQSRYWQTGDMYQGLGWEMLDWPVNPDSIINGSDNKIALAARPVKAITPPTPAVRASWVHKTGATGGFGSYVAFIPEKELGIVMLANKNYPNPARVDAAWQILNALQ
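20 mM phosphate pH 7.0 + 0.01% (detergent screen) or 0.0001% Triton X-100; 5.3 nM AmpC reagent; cpd preinc 15 min RT; nitrocefin (800 uM stock) to start; A480 q20 s × 4 min; Activity was normalised to no-enzyme and no-compound control wells.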
AmpC no deterg – inhibitors of E. coli AmpC beta-lactamase without detergent | P00811 | AmpC nitrocefin hydrolysis, absorbance 480 nm, 0.0001% Triton | Potency, µM (doses to about 57.1 µM), for inactives: top-dose activity change, negative = inhibition, hits mostly inhibitors | 0.52% of 330,000 active | AID 485341;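 further: plate controls were no compound for no effect and no enzyme for full effect; nearly all actives have a fitted effect of over 20% in size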
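20 mM phosphate pH 7.0 + 0.01% (detergent screen) or 0.0001% Triton X-100; 5.3 nM AmpC reagent; cpd preinc 15 min RT; nitrocefin (800 uM stock) to start; A480 q20 s × 4 min; Activity was normalised to no-enzyme and no-compound control wells.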
Pf growth 48h – inhibits P. falciparum growth in the first generation, 48 h | P. falciparum luciferase growth in erythrocytes, 48 h | Potency, µM (titrated, usually from 28.7 µM), without a hit: top-dose activity change, negative = inhibition, hits mostly inhibitors | 5.9% of 310,000 active; further: on the % scale 0 is the no-effect control and ±100 the full control effect
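Read-out is firefly luciferase luminescence from an integrated reporter in P. falciparum, so falling signal marks reduced parasite growth. Infected erythrocytes were at 2% hematocrit and 0.1% parasitemia (final) in Albumax-supplemented RPMI 1640.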
SARS PLpro yeast – blocks SARS-CoV papain-like protease in a yeast assay. Potency, µM (top dose mostly 32.9 µM), inactives show at the highest dose activity, positive = growth rescue, hits mostly activators. S. cerevisiae expressing SARS-CoV PLpro, growth rescue. 0.19% of 330,000 active. AID 485353; calls by dose curve; further: 0% is about no effect; nearly all actives have a fitted effect of over 55% in size
* hit, by the source's call; [ ] = another dose, or the depositor's remark. Unless noted, the call rests on the fitted dose curve; in most records, active means well fitted curve in the direction sought with a large enough effect; inconclusive means small, poorly fitted or top-dose-only effect, or another doubt; inactive means no such curve, though single readings can be large; an effect the other way counts as inactive or inconclusive. Potency means the concentration at half of the fitted maximal effect.

`O=C(/C=C/c1ccco1)N/C(=C\c1ccccc1)C(=O)NCCc1nc2ccccc2[nH]1` gave Pf growth 96h -5%, Sm TGR inh 50µM*, AmpC inh detg -5%, AmpC no deterg -30%, Pf growth 48h -13% and SARS PLpro yeast 1%.
O=C(CCNS(=O)(=O)c1ccccc1F)N1CCN(S(=O)(=O)c2cccc(F)c2)CC1 was read as Pf growth 96h inconclusive, Sm TGR inh -3%, AmpC inh detg inconclusive, AmpC no deterg 25%, Pf growth 48h inconclusive and SARS PLpro yeast 1%.
For CCCCc1nn2c(=O)cc(COC(=O)c3ccc(NC(=O)CCc4ccccc4)cc3)nc2s1 the results were Sm TGR inh -7% and AmpC inh detg -3%.
Screening COc1ccc(NC(=O)C2CCCN2S(=O)(=O)c2cccc3cccnc23)c(OC)c1 (configuration not stated) returned Pf growth 96h 10µM*, Sm TGR inh 0%, AmpC inh detg inconclusive, AmpC no deterg -4%, Pf growth 48h -7% and SARS PLpro yeast -60%.
Screening C=CCn1c(SCc2csc(C)n2)nc2sc3c(c2c1=O)CCCC3 returned Pf growth 96h -88%, Sm TGR inh 3%, AmpC inh detg 3%, AmpC no deterg 69% and SARS PLpro yeast -11%.
CCN(CC)C(=O)CS(=O)(=O)CC(=O)Nc1cc(OCCOC)c(Cl)cc1Cl was read as Pf growth 96h inconclusive, Sm TGR inh 35µM*, AmpC inh detg 5%, AmpC no deterg 35%, Pf growth 48h -10% and SARS PLpro yeast 0%.
CC(=O)N1CCN(c2ccccc2NC(=O)c2ccc(-c3cccc([N+](=O)[O-])c3)o2)CC1 was read as Pf growth 96h 2%, Sm TGR inh inconclusive, AmpC inh detg -11%, AmpC no deterg -5%[2.29 µM], Pf growth 48h inconclusive and SARS PLpro yeast -2%.
For COc1cccc(NC(=S)N(CCc2ccc(OC)c(OC)c2)Cc2ccccn2)c1 the results were Pf growth 96h inconclusive, Sm TGR inh 10%, AmpC inh detg 3%, AmpC no deterg 93%, Pf growth 48h inconclusive and SARS PLpro yeast inconclusive.
Cc1cc(Br)cc2c1NC(=O)C2(c1c(C)n(C)n(-c2ccccc2)c1=O)c1c(C)n(C)n(-c2ccccc2)c1=O was read as Pf growth 96h -3%, Sm TGR inh 45µM*, AmpC inh detg 2%, AmpC no deterg 60%, Pf growth 48h inconclusive and SARS PLpro yeast 1%.
`CC1CC(C)CN(C(=O)COC(=O)/C=C/c2cccc([N+](=O)[O-])c2)C1` (configuration not stated) gave Pf growth 96h 41%, Sm TGR inh -11%, AmpC inh detg -13%, AmpC no deterg -8%, Pf growth 48h 1% and SARS PLpro yeast -2%.
N#CC1(C#N)COC23CCCCC2C1(C#N)C(=N)O3 (configuration not stated) was read as Pf growth 96h -22%, Sm TGR inh 56µM*, AmpC inh detg inconclusive, AmpC no deterg -23%, Pf growth 48h -22% and SARS PLpro yeast 15%.
For O=C(CSc1nnc(CNC(=O)C23CC4CC(CC(C4)C2)C3)n1-c1ccc(F)cc1)Nc1ccccc1 the results were Pf growth 96h inconclusive, Sm TGR inh 4%, AmpC inh detg inconclusive, AmpC no deterg 105%, Pf growth 48h inconclusive and SARS PLpro yeast -2%.
Screening CCCCCCCCCCCCCCCCn1cc[n+](CC(C)=O)c1 returned Pf growth 96h 21%, Sm TGR inh 7%, AmpC inh detg 3%, AmpC no deterg -8%, Pf growth 48h 3% and SARS PLpro yeast 1%.
Cn1cc(/C=N/NC(=O)c2ccccc2O)c2ccccc21 was read as Pf growth 96h 82%, Sm TGR inh 1%, AmpC inh detg -1%, AmpC no deterg -59%, Pf growth 48h inconclusive and SARS PLpro yeast -1%.
`Cc1ccc(C)c(N2CCN(CC(=O)Nc3ccc([N+](=O)[O-])cc3C(=O)Nc3ccccc3F)CC2)c1` gave Pf growth 96h 2.3µM*, Sm TGR inh 17%, AmpC inh detg 2%, AmpC no deterg -29%, Pf growth 48h inconclusive and SARS PLpro yeast 0%.
Screening Cc1cc(C)c(Cn2c3ccccc3c3cnn(CC(=O)NCCc4ccccc4)c(=O)c32)c(C)c1 returned Sm TGR inh 14% and AmpC inh detg 10%.
For N=c1c2c(-c3ccccc3)c(-c3ccccc3)oc2ncn1CCN1CCOCC1 the results were Pf growth 96h 9.3µM*, Sm TGR inh 5%, AmpC inh detg 3%, AmpC no deterg 198%, Pf growth 48h 7.4µM* and SARS PLpro yeast -19%.
`Cc1ccc(C(=O)N2CCC3(CC2)Oc2ccc(F)cc2C(=O)C32CC(c3ccccc3)=NO2)s1` (configuration not stated) gave Pf growth 96h 10µM*, Sm TGR inh 5%, AmpC inh detg 2%, AmpC no deterg 7%, Pf growth 48h inconclusive and SARS PLpro yeast 0%.
Screening COc1cccc(CNC(=O)CCCn2ncn3c(cc4occc43)c2=O)c1 returned Pf growth 96h 4.7µM*, Sm TGR inh -12%, AmpC inh detg 0%, AmpC no deterg 2%, Pf growth 48h inconclusive and SARS PLpro yeast 0%.
CCOc1ccc(NC2=C(Cl)C(=O)N(Cc3ccccc3)C2=O)cc1 was read as Pf growth 96h inconclusive, Sm TGR inh -19%, AmpC inh detg 1%, AmpC no deterg -40%, Pf growth 48h inconclusive and SARS PLpro yeast -11%.
`O=C1Nc2ccccc2Oc2cc(Oc3ccccc3)ccc21` gave Pf growth 96h -4%, Sm TGR inh -1%, AmpC inh detg -2%, AmpC no deterg 10µM*, Pf growth 48h inconclusive and SARS PLpro yeast 4%.
Cc1ccc(-n2nc3c(c2NC(=O)/C=C\c2ccc4c(c2)OCO4)CSC3)cc1 was read as Pf growth 96h 13µM*, Sm TGR inh -6%, AmpC inh detg -9%, AmpC no deterg -55%, Pf growth 48h -22% and SARS PLpro yeast -14%.
For O=C(NC1CC1)C1=C[C@@H](c2ccc(Br)cc2)C[C@@H](OCCCCO)O1 the results were Pf growth 96h -17%, Sm TGR inh -9%, AmpC inh detg 6%, AmpC no deterg 71%, Pf growth 48h 0% and SARS PLpro yeast -2%.
Screening CCN(CC)C(=O)c1cc(C(C)(C)C)c(O)c(C(C)(C)C)c1 returned Pf growth 96h 10µM*, Sm TGR inh -10%, AmpC inh detg 1%, AmpC no deterg 20%, Pf growth 48h inconclusive and SARS PLpro yeast -4%.
For CCNc1ccc(C(=O)Nc2ccc3nc(C)sc3c2)cc1[N+](=O)[O-] the results were Pf growth 96h inconclusive, Sm TGR inh 4%, AmpC inh detg -1%, AmpC no deterg 27%, Pf growth 48h inconclusive and SARS PLpro yeast -28%.
For CCCn1nnnc1NC(=O)c1cccs1 the results were Pf growth 96h inconclusive, Sm TGR inh 3%, AmpC inh detg inconclusive, AmpC no deterg -32%, Pf growth 48h 27% and SARS PLpro yeast -2%.
CCc1nn(CC(=O)NCCc2ccc(OC)c(OC)c2)c(=O)c2cc3occc3n12 was read as Sm TGR inh -7% and AmpC inh detg -2%.
